# About 410 targets per protein were measured; listed, in parts, are those with the strongest signals and a random draw of the rest.
# B1: DC-ASGPR Long (Homo sapiens) (protein)
# chain: MTRTYENFQYLENKVKVQGFKNGPLPLQSLLQRLRSGPCHLLLSLGLGLLLLVIICVVGFQNSKFQRDLVTLRTDFSNFTSNTVAEIQALTSQGSSLEETIASLKAEVEGFKQERQAGVSELQEHTTQKAHLGHCPHCPSVCVPVHSEMLLRVQQLVQDLKKLTCQVATLNNNASTEGTCCPVNWVEHQDSCYWFSHSGMSWAEAEKYCQLKNAHLVVINSREEQNFVQKYLGSAYTWMGLSDPEGAWKWVDGTDYATGFQNWKPGQPDDWQGHGLGGGEDCAHFHPDGGWNDDVCQRPYHWVCEAGLGQTSQESH
# B2: CAA (Caragana arborescens) (protein)
# chain: VAVEFDTFDNPDWDPRTKHIGIDVNSIRSNKTTQWGFWNRQVADVDISYEASSKTLNVSLYYPGESYIVTDVVDLKDILPEWVRIGF
# Legend:
# Assay in all cases: glycan array binding signal (z-score within array); higher = stronger binding
# Settings in all cases: glycan notation: IUPAC condensed, linker removed
# [1] = target: Neu5Ac(a2-3)Gal(b1-3)[Neu5Ac(a2-6)]GlcNAc(b1-3)[Fuc(a1-3)[Gal(b1-4)]GlcNAc(b1-6)]Gal(b1-4)Glc
# Outline: (§1)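 Negative Z-scores can be read as non-binding. The Z-score is calculated within each array and then averaged across arrays of one protein sequence at different concentrations or buffers and across linkers. Arrays, 3228 in all, were curated from the Consortium for Functional Glycomics database and kept only where the protein sequence was available.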
# Neu5Ac(a2-3)Gal(b1-4)Glc = target: Neu5Ac(a2-3)Gal(b1-4)Glc
# Outline: as §1
# [2] = target: Neu5Ac(a2-3)Gal(b1-4)[Fuc(a1-3)]GlcNAc(b1-3)GalNAc
# Outline: as §1
# [3] = target: Neu5Ac(a2-6)Gal(b1-4)GlcNAc(b1-2)Man(a1-3)[Neu5Ac(a2-6)Gal(b1-4)GlcNAc(b1-2)Man(a1-6)]Man(b1-4)GlcNAc(b1-4)GlcNAc
# Outline: as §1
# [4] = target: Neu5Ac(a2-6)Gal(b1-4)GlcNAc(b1-2)Man(a1-3)[Neu5Ac(a2-6)Gal(b1-4)GlcNAc(b1-2)Man(a1-6)]Man(b1-4)GlcNAc(b1-4)[Fuc(a1-6)]GlcNAc
# Outline: as §1
# [5] = target: Neu5Ac(a2-6)Gal(b1-4)GlcNAc(b1-2)Man(a1-6)[Man(a1-3)]Man(b1-4)GlcNAc(b1-4)GlcNAc
# Outline: as §1
# [6] = target: Neu5Ac(a2-6)Gal(b1-4)GlcNAc(b1-6)GalNAc
# Outline: as §1
# [7] = target: Neu5Ac(a2-8)Neu5Ac(a2-3)Gal(b1-3)GalNAc(b1-4)[Neu5Ac(a2-8)Neu5Ac(a2-3)]Gal(b1-4)Glc
# Outline: as §1
# [8] = target: Neu5Ac(a2-8)Neu5Ac(a2-8)Neu5Ac
# Outline: as §1
# [9] = target: Fuc(a1-2)Gal(b1-3)GlcNAc(b1-2)Man(a1-3)[Fuc(a1-2)Gal(b1-3)GlcNAc(b1-2)Man(a1-6)]Man(b1-4)GlcNAc(b1-4)GlcNAc
# Outline: as §1
# [10] = target: Fuc(a1-2)Gal(b1-3)GlcNAc(b1-3)GalNAc
# Outline: as §1
# [11] = target: Fuc(a1-2)Gal(b1-3)GlcNAc(b1-3)[Fuc(a1-2)Gal(b1-3)GlcNAc(b1-6)]GalNAc
# Outline: as §1
# [12] = target: Fuc(a1-2)Gal(b1-3)GlcNAc(b1-3)[Gal(b1-4)GlcNAc(b1-6)]Gal(b1-4)Glc
# Outline: as §1
# [13] = target: Fuc(a1-2)Gal(b1-3)[Fuc(a1-4)]GlcNAc(b1-2)Man(a1-3)[Fuc(a1-2)Gal(b1-3)[Fuc(a1-4)]GlcNAc(b1-2)Man(a1-6)]Man(b1-4)GlcNAc(b1-4)[Fuc(a1-6)]GlcNAc(b1-4)[Fuc(a1-6)]GlcNAc
# Outline: as §1
# Fuc(a1-2)Gal(b1-4)GlcNAc = target: Fuc(a1-2)Gal(b1-4)GlcNAc
# Outline: as §1
# [14] = target: Fuc(a1-2)Gal(b1-4)GlcNAc(b1-2)Man(a1-3)[Fuc(a1-2)Gal(b1-4)GlcNAc(b1-2)Man(a1-6)]Man(b1-4)GlcNAc(b1-4)GlcNAc
# Outline: as §1
# [15] = target: Fuc(a1-2)Gal(b1-4)[Fuc(a1-3)]GlcNAc(b1-3)GalNAc
# Outline: as §1
# [16] = target: Fuc(a1-2)[Gal(a1-3)]Gal(b1-3)GlcNAc
# Outline: as §1
# [17] = target: Fuc(a1-2)[Gal(a1-3)]Gal(b1-3)GlcNAc(b1-2)Man(a1-3)[Fuc(a1-2)[Gal(a1-3)]Gal(b1-3)GlcNAc(b1-2)Man(a1-6)]Man(b1-4)GlcNAc(b1-4)GlcNAc
# Outline: as §1
# [18] = target: Fuc(a1-2)[Gal(a1-3)]Gal(b1-4)GlcNAc(b1-6)GalNAc
# Outline: as §1
# [19] = target: Fuc(a1-2)[GalNAc(a1-3)]Gal(b1-4)GlcNAc(b1-3)Gal(b1-4)GlcNAc(b1-3)Gal(b1-4)GlcNAc
# Outline: as §1
# [20] = target: Gal(b1-3)GalNAc(b1-3)Gal(a1-4)Gal(b1-4)Glc
# Outline: as §1
# [21] = target: Gal(b1-3)GlcNAc(b1-2)Man(a1-3)[Gal(b1-3)GlcNAc(b1-2)Man(a1-6)]Man(b1-4)GlcNAc(b1-4)GlcNAc
# Outline: as §1
# [22] = target: Gal(b1-3)GlcNAc(b1-2)Man(a1-3)[Gal(b1-3)GlcNAc(b1-2)Man(a1-6)]Man(b1-4)GlcNAc(b1-4)[Fuc(a1-6)]GlcNAc
# Outline: as §1
# [23] = target: Gal(b1-3)GlcNAc(b1-2)[Gal(b1-3)GlcNAc(b1-6)]Man(a1-6)[Gal(b1-3)GlcNAc(b1-2)Man(a1-3)]Man(b1-4)GlcNAc(b1-4)GlcNAc
# Outline: as §1
# [24] = target: Gal(b1-3)[Fuc(a1-4)]GlcNAc
# Outline: as §1
# Gal(b1-4)Gal = target: Gal(b1-4)Gal
# Outline: as §1
# [25] = target: Gal(b1-4)GlcNAc(a1-6)Gal(b1-4)GlcNAc
# Outline: as §1
# [26] = target: Gal(b1-4)GlcNAc(b1-2)Man(a1-3)[Gal(b1-4)GlcNAc(b1-2)Man(a1-6)]Man(b1-4)GlcNAc(b1-4)GlcNAc
# Outline: as §1
# [27] = target: Gal(b1-4)GlcNAc(b1-2)Man(a1-3)[GlcNAc(b1-4)][Gal(b1-4)GlcNAc(b1-2)Man(a1-6)]Man(b1-4)GlcNAc(b1-4)GlcNAc
# Outline: as §1
# [28] = target: Gal(b1-4)GlcNAc(b1-2)Man(a1-6)[GlcNAc(b1-2)Man(a1-3)]Man(b1-4)GlcNAc(b1-4)GlcNAc
# Outline: as §1
# [29] = target: Gal(b1-4)GlcNAc(b1-2)[Gal(b1-4)GlcNAc(b1-4)]Man(a1-3)[GlcNAc(b1-4)][Gal(b1-4)GlcNAc(b1-2)Man(a1-6)]Man(b1-4)GlcNAc(b1-4)GlcNAc
# Outline: as §1
# GalNAc6S(b1-4)GlcNAc = target: GalNAc6S(b1-4)GlcNAc
# Outline: as §1
# GlcA(b1-6)Gal = target: GlcA(b1-6)Gal
# Outline: as §1
# [30] = target: GlcNAc(a1-4)Gal(b1-4)GalNAc
# Outline: as §1
# [31] = target: GlcNAc(b1-2)Man(a1-3)[GlcNAc(b1-2)Man(a1-6)]Man(b1-4)GlcNAc(b1-4)GlcNAc
# Outline: as §1
# [32] = target: GlcNAc(b1-2)[GlcNAc(b1-4)]Man(a1-3)[GlcNAc(b1-2)Man(a1-6)]Man(b1-4)GlcNAc(b1-4)GlcNAc
# Outline: as §1
# GlcNAc(b1-3)Fuc = target: GlcNAc(b1-3)Fuc
# Outline: as §1
# [33] = target: Man(a1-2)Man(a1-3)[Man(a1-2)Man(a1-6)]Man(a1-6)[Man(a1-2)Man(a1-2)Man(a1-3)]Man
# Outline: as §1
# [34] = target: Neu5Ac(a2-3)Gal(b1-3)[Fuc(a1-4)]GlcNAc(b1-3)Gal(b1-3)[Fuc(a1-4)]GlcNAc
# Outline: as §1
# [35] = target: Neu5Ac(a2-3)Gal(b1-4)GlcNAc(b1-3)Gal(b1-4)[Fuc(a1-3)]GlcNAc
# Outline: as §1
# Neu5Ac(a2-3)GalNAc = target: Neu5Ac(a2-3)GalNAc
# Outline: as §1
# [36] = target: Neu5Ac(a2-6)Gal(b1-4)GlcNAc(b1-2)Man(a1-3)[GlcNAc(b1-4)][Neu5Ac(a2-6)Gal(b1-4)GlcNAc(b1-2)Man(a1-6)]Man(b1-4)GlcNAc(b1-4)GlcNAc
# Outline: as §1
# [37] = target: Neu5Ac(a2-6)Gal(b1-4)GlcNAc(b1-2)Man(a1-6)[Gal(b1-4)GlcNAc(b1-2)Man(a1-3)]Man(b1-4)GlcNAc(b1-4)GlcNAc
# Outline: as §1
# [38] = target: Neu5Ac(a2-6)Gal(b1-4)GlcNAc(b1-2)Man(a1-6)[GlcNAc(b1-2)Man(a1-3)]Man(b1-4)GlcNAc(b1-4)GlcNAc
# Outline: as §1
# [39] = target: Neu5Ac9Ac(a2-6)Gal(b1-4)GlcNAc
# Outline: as §1
binder,measurement,setting,value
B1,glycan array binding signal (z-score),[1],-0.251
same,glycan array binding signal (z-score),Neu5Ac(a2-3)Gal(b1-4)Glc,-0.302
same,glycan array binding signal (z-score),[2],0.105
same,glycan array binding signal (z-score),[3],-0.115
same,glycan array binding signal (z-score),[4],-0.343
same,glycan array binding signal (z-score),[5],-0.516
same,glycan array binding signal (z-score),[6],-0.224
same,glycan array binding signal (z-score),[7],-0.349
same,glycan array binding signal (z-score),[8],-0.221
B2,glycan array binding signal (z-score),[9],4.07
same,glycan array binding signal (z-score),[10],-0.244
same,glycan array binding signal (z-score),[11],-0.242
same,glycan array binding signal (z-score),[12],-0.249
same,glycan array binding signal (z-score),[13],1.03
same,glycan array binding signal (z-score),Fuc(a1-2)Gal(b1-4)GlcNAc,-0.242
same,glycan array binding signal (z-score),[14],2.51
same,glycan array binding signal (z-score),[15],-0.238
same,glycan array binding signal (z-score),[16],-0.238
same,glycan array binding signal (z-score),[17],3.82
same,glycan array binding signal (z-score),[18],-0.248
same,glycan array binding signal (z-score),[19],-0.233
same,glycan array binding signal (z-score),[20],-0.24
same,glycan array binding signal (z-score),[21],6.61
same,glycan array binding signal (z-score),[22],5.29
same,glycan array binding signal (z-score),[23],5.63
same,glycan array binding signal (z-score),[24],-0.24
same,glycan array binding signal (z-score),Gal(b1-4)Gal,-0.24
same,glycan array binding signal (z-score),[25],-0.241
same,glycan array binding signal (z-score),[26],4.25
same,glycan array binding signal (z-score),[27],-0.106
same,glycan array binding signal (z-score),[28],5.87
same,glycan array binding signal (z-score),[29],-0.239
same,glycan array binding signal (z-score),GalNAc6S(b1-4)GlcNAc,-0.252
same,glycan array binding signal (z-score),GlcA(b1-6)Gal,-0.239
same,glycan array binding signal (z-score),[30],-0.239
same,glycan array binding signal (z-score),[31],5.92
same,glycan array binding signal (z-score),[32],7.33
same,glycan array binding signal (z-score),GlcNAc(b1-3)Fuc,-0.246
same,glycan array binding signal (z-score),[33],-0.246
same,glycan array binding signal (z-score),[34],-0.24
same,glycan array binding signal (z-score),[35],-0.242
same,glycan array binding signal (z-score),Neu5Ac(a2-3)GalNAc,-0.243
same,glycan array binding signal (z-score),[36],-0.251
same,glycan array binding signal (z-score),[37],3.9
same,glycan array binding signal (z-score),[38],5.95
same,glycan array binding signal (z-score),[5],0.262
same,glycan array binding signal (z-score),[6],-0.236
same,glycan array binding signal (z-score),[8],-0.249
same,glycan array binding signal (z-score),[39],-0.245

# — the supplement of paper PMC8728848
